From PubChem BioAssay
Bead autofluor: flagged as autofluorescent in microsphere protease counterscreen; compound autofluorescence counterscreen, microsphere flow cytometry; active compounds read high; fluorescence intensity (concentration not given with the values); 360,000 tested, 3.1% active; AID 624483; in the data active = fluorescence intensity above about 16000; inconclusive = no clear call, values can overlap the other calls
BoNT-F LC inh: blocks Botulinum neurotoxin F light chain protease; Multiplex microsphere protease cleavage assay, flow cytometry; inhibition, % at 10 µM; 360,000 tested, 0.22% active; AID 588497; in the data active = inhibition above about 35%, passing the limit was not always enough; inconclusive = no clear call, values can overlap the other calls
BoNT-A LC inh2: inhibitors of Botulinum neurotoxin A light chain protease. inhibition, % at 10 µM. multiplex microsphere protease substrate cleavage, flow cytometry. 360,000 tested, 0.17% active
MazF activator: increases E. coli MazEF RNase cleavage of RNA; FAM/BHQ RNA-DNA oligo cleavage fluorescence, 5 h; activation, % at 20 µM; 350,000 tested, 0.32% active; AID 504720; P0AE70; in the data active = activation above about 50%
Anthrax LF prot: blocks Bacillus anthracis lethal factor protease; AID 588501; inhibition, % at 10 µM; multiplex microsphere protease cleavage assay, LF; 360,000 tested, 0.12% active; P15917
Target sequence (P15917 whole entry, looked up): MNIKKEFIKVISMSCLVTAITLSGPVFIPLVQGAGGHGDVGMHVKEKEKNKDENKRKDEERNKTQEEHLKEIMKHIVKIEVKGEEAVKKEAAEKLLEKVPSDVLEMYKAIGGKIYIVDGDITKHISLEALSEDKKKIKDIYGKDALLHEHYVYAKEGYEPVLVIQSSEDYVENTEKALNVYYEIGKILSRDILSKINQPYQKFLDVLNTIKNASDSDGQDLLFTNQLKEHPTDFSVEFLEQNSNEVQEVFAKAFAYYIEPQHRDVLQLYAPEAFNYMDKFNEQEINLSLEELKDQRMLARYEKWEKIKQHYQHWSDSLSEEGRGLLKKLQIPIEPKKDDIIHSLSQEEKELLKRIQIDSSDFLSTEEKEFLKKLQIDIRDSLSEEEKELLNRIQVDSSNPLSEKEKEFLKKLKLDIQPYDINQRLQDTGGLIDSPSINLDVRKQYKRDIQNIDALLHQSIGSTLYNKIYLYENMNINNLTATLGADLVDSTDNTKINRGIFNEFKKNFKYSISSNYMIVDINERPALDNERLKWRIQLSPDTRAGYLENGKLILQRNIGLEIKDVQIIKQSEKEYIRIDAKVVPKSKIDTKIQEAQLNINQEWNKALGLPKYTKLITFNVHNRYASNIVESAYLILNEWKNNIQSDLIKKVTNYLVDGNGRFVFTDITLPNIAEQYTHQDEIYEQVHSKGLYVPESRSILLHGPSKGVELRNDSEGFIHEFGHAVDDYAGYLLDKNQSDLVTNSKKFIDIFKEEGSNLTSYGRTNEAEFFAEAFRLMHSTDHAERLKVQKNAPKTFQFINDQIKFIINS
Of the large screens only hits and unclear results are named; the others gave an inactive call; ! = repeats disagree. An excerpt weighted towards active compounds, which were near 3.6% of everything screened. Rule as the data show it, unless noted: active = inhibition above about 30%; inconclusive = no clear call, values can overlap the other calls; inactive = below that.

OC(Cn1c2ccccc2c2ccccc21)C[n+]1cccc2ccccc21 (stereo not given)	Bead autofluor 20032, BoNT-A LC inh2 inconclusive, MazF activator 50.5
O=C(NCc1ccc2c(c1)OCO2)c1ccco1	none
O=C(O)c1ccc(Cl)cc1Nc1nc2cc(Cl)ccc2o1	none
COc1ccccc1NC(=O)C1=C(C)Nc2ncnn2C1c1ccccc1C (stereo not given)	none (no result: Bead autofluor, BoNT-F LC inh, BoNT-A LC inh2, Anthrax LF prot)
COc1ccc([C@H]2C[C@@H](O)C[C@@H](CCn3cc(-c4ccccc4)nn3)O2)cc1	none (no result: MazF activator)
C=CCNC(=O)c1ccc(N(Cc2ccc(Cl)cc2)S(C)(=O)=O)cc1	BoNT-F LC inh 39
COc1cccc(C(C)(O)c2nc(/C=C/c3ccccc3)cs2)c1 (stereo not given)	none (no result: MazF activator)
COc1cc2[nH]cc(C(=O)NCCc3ccccc3)c(=O)c2cc1OC	Bead autofluor 17186
COc1ccc(C)cc1S(=O)(=O)n1cnc2ccccc21	none
c1ccc(Cn2c(CNc3nc4ccccc4n3CCN3CCOCC3)nc3ccccc32)cc1	Bead autofluor 23712, BoNT-A LC inh2 inconclusive
O=C(CSc1nc(C2CC2)nc2ccccc12)N1c2ccccc2Sc2ccc(C(F)(F)F)cc21	Bead autofluor 21370
CCc1c(C)c2cc(Cl)c(O)c(CN(C)C)c2oc1=O	Bead autofluor 17210, BoNT-A LC inh2 inconclusive
CCOc1ccccc1C=C1SC(=S)N(CC)C1=O	none
CCN(CC)c1ccc(/C=N/n2nnnc2N)c(O)c1	Bead autofluor 22051
O=C(CN(Cc1ccco1)C(=O)c1cc(=O)[nH]c2ccccc12)Nc1ccccc1C(F)(F)F	Bead autofluor 16502
CCOc1cc(C2c3c(oc4cc(C)c(Cl)cc4c3=O)C(=O)N2Cc2ccco2)ccc1O (stereo not given)	Bead autofluor 21623
COC(=O)c1cc(-c2ccc(Br)cc2)on1	none
Cc1cc(C(N)=O)c2cc(Br)ccc2n1	Bead autofluor 20846
Cc1ccc(SCCC(=O)Nc2nccs2)cc1	none
NC(c1csc(Nc2ccc(C(F)(F)F)cn2)n1)C1CCCCC1 (stereo not given)	none (no result: MazF activator)
O=C(CSc1ncnc2c1oc1ccccc12)Nc1cccc(Cl)c1	Bead autofluor 21833
CCOC(=O)c1oc2ccccc2c1CN1CCOCC1	Bead autofluor 21460
COc1ccc(-c2cc(C(=O)Nc3c(C)nn(Cc4ccccc4Cl)c3C)no2)cc1OC	Bead autofluor 22371, BoNT-A LC inh2 inconclusive
COc1ccc(S(=O)(=O)NCc2ccccn2)cc1NC(=O)c1ccccc1C	Bead autofluor inconclusive
O=C1/C(=C/c2cccnc2)Oc2cc(OS(=O)(=O)c3ccc(Cl)cc3)ccc21	Bead autofluor 21029
CCCCN1C(=O)C(CC(=O)NCc2cccc3ccccc23)CC(C(=O)N2CCCCCC2)=C1C (stereo not given)	none (no result: MazF activator)
Cc1ccc2nc(NC(=O)CN3C(=O)NC4(CCCC4)C3=O)sc2c1	Bead autofluor inconclusive
C=CCSc1ncccc1C(=O)O	Bead autofluor 23263
Cc1nc(CCNC(=O)C2CCC(=O)N(CCc3cccc(F)c3)C2)sc1C (stereo not given)	none
CC(C)(C)OC(=O)C[C@H]1C/C=C\C[C@H](CC(=O)N(CCO)Cc2ccccc2)C(=O)N[C@@H](c2ccccc2)COC1=O	none
CCCCNc1nccnc1-c1cccc(C=O)c1	none (no result: MazF activator)
CC(C)Cn1c(=O)c(C(=O)Nc2ccccc2S(N)(=O)=O)c(O)c2ccccc21	none
CCc1ccc(NC(=O)CN(c2cccc(C)c2)S(C)(=O)=O)cc1	Bead autofluor 23603
CC1CCc2sc(C(=O)NCc3ccc(F)cc3)cc2C1 (stereo not given)	Bead autofluor 24108, BoNT-A LC inh2 inconclusive
COC(=O)c1ccc(CC(C(=O)c2ccccc2)N(C)C)cc1 (stereo not given)	MazF activator 53
CCN(CC)C(=O)CSc1nnc(-c2ccco2)n1Cc1ccco1	none
CCOC(=O)c1cnc(SCC(=O)N2CCN(c3ccccc3)CC2)nc1N	none
O=C(NCC(=O)N1CCN(Cc2ccccc2)CC1)c1ccccc1Cl	none
CCCNC(=O)C1(C)CCCN(C(=O)c2cc3ccccc3s2)C1 (stereo not given)	none (no result: MazF activator)
Brc1ccc(-c2nn3c(-c4ccco4)nnc3s2)o1	Bead autofluor 22193, BoNT-A LC inh2 inconclusive
O=C(NCC1CCCO1)c1nn2c(C(F)(F)F)cc(-c3cc(Br)cs3)nc2c1Br (stereo not given)	MazF activator 71.0
COc1ccc(OC)c(NC(=O)CCn2c(=S)[nH]c3ccccc3c2=O)c1	none
COc1ccc(Cl)cc1NC(=O)Nn1cnnc1	Bead autofluor 16503
N#Cc1ccc(NC(=O)C2CC(c3ccc(F)cc3)=NO2)cc1 (stereo not given)	Bead autofluor 22651
O=C(N/N=C/C=C/c1ccccc1[N+](=O)[O-])c1cccnc1	none
O=C(CCC1CCN(C(=O)C2CC=CCC2)CC1)Nc1ccccc1 (stereo not given)	none
COc1ccccc1N=c1scc(-c2ccc3c(c2)NC(=O)CO3)n1CC1CCCO1 (stereo not given)	none
COc1cc(/C=C/C=C2/CC/C(=C/C=C/c3ccc(O)c(OC)c3)C2=O)ccc1O	BoNT-A LC inh2 39, Anthrax LF prot 34
COc1ccc(-c2ccc(=O)[nH]n2)cc1	Bead autofluor 20511
Cc1ccc(NC(=O)COc2ccc(S(=O)(=O)N3CCOCC3)cc2)cc1	Bead autofluor 22684
Cc1cc(Cl)ccc1NS(=O)(=O)c1c(C)[nH]c(=O)[nH]c1=O	none
COc1ccc(NC(=O)c2sc(NC(=O)COc3ccccc3)nc2C)cc1	none
Cc1cccc(N2CCN(C(=O)c3ccc(CS(=O)(=O)c4ccccc4C)o3)CC2C)c1 (stereo not given)	Bead autofluor 21673, BoNT-A LC inh2 inconclusive
Cc1cc(CNC[C@H]2O[C@@H](n3cnc4c(N)ncnc43)[C@H](O)[C@@H]2O)no1	none
COc1cc(/C=N/n2nnnc2N)ccc1O	Bead autofluor 23466
COc1ccccc1-c1nnc(C2CCN(S(=O)(=O)c3ccccc3[N+](=O)[O-])CC2)o1	none
CC(=NNC(=S)Nc1cccc(Cl)c1)c1ccccn1	BoNT-F LC inh 62.8, Anthrax LF prot 41.1
CC1(c2nc3ccccc3[nH]2)CCC(=O)N1C1CC1 (stereo not given)	none (no result: MazF activator)
CC1(C(=O)NC2CCCC2)CCC(=O)N1Cc1cccs1 (stereo not given)	Bead autofluor 22707, BoNT-A LC inh2 inconclusive
CC(=O)Nc1cccc(-c2ccnc3c2CC(C(=O)NCc2ccc(N(C)C)cc2)O3)c1 (stereo not given)	none (no result: MazF activator)
CC(=NCCN1CCCCC1)c1c(O)n(Cc2ccccc2)c(=O)[nH]c1=O	Bead autofluor 23910
CCOc1ccc(OCC)c(-c2c(=O)n(OCc3ccccc3Br)c3ccccc3[n+]2[O-])c1	Bead autofluor 22784
COCCNC(=O)c1ccccc1NC(=O)COc1ccccc1	Bead autofluor 20130
